# Results as given in the supplement of paper PMC10037445.
# Over roughly 2,900 compounds, “NF-kB SEAP reporter activity, fold change vs agonist alone” has its median near 0.99; the highest 2% begin near 2.6. What follows is part of a selection rich in the highest values, with near analogues and random picks from the rest.
# What was measured:
# [1] = system: RAW-Dual; experiment: NF-kB SEAP reporter activity, fold change vs agonist alone; higher = enhanced NF-kB activity
# Procedure, shortened: (§1)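 After 50 nL of library stock was delivered by pin tool to RAW-Dual macrophages (50,000 cells/well, DMEM, 384-well plates), a PRR agonist was added 1 h later and the plates were kept at 37 °C, 5% CO2. Twenty hours later, IRF was read from supernatant by QuantiLuc luminescence and NF-κB by QuantiBlue absorbance at 620 nm. Reporter activity is stated as fold change over agonist-alone wells. Wells with IncuCyte confluency under 70% of agonist controls in both mask sets were counted as cytotoxic.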
# [2] = system: RAW-Dual; experiment: NF-kB SEAP reporter activity, fold change vs agonist alone; cytotoxicity flag (confluency mask): cytotoxic (confluency <70% of control); higher = enhanced NF-kB activity
# Procedure, shortened: as §1
# [3] = system: RAW-Dual; experiment: NF-kB SEAP reporter activity, fold change vs agonist alone; cytotoxicity flag (confluency mask): not cytotoxic; higher = enhanced NF-kB activity
# Procedure, shortened: as §1
# [4] = library stock concentration (final ~1000-fold dilution): 10 mM, cytotoxicity flag (confluency mask): cytotoxic (confluency <70% of control), agonist: Imiquimod (TLR7) […]
# [5] = library stock concentration (final ~1000-fold dilution): 10 mM, cytotoxicity flag (confluency mask): cytotoxic (confluency <70% of control), agonist: MPLA (TLR4) […]
# [6] = agonist: ODN 1826 (TLR9) 0.5 ug/mL
# [7] = agonist: Pam2CSK4 (TLR2/6) 0.1 ug/mL
# [8] = agonist: Pam3CSK4 (TLR2/1) 0.1 ug/mL
# [9] = library stock concentration (final ~1000-fold dilution): 10 mM, cytotoxicity flag (confluency mask): not cytotoxic, agonist: Imiquimod (TLR7) […]
# [10] = library stock concentration (final ~1000-fold dilution): 10 mM, cytotoxicity flag (confluency mask): not cytotoxic, agonist: MPLA (TLR4) […]
structure (smiles),measurement,setting,value
CCC(=C(c1ccccc1)c1ccc(OCCN(C)C)cc1)c1ccccc1,NF-kB SEAP reporter activity,[1]; [4],1.53
same,NF-kB SEAP reporter activity,[1]; [5],1.52
CCC(=C(c1ccccc1)c1ccc(OCCN(C)C)cc1)c1ccccc1 (library stock concentration (final ~1000-fold dilution): 10 mM),NF-kB SEAP reporter activity,[2]; agonist: LPS (TLR4) 0.1 ug/mL,0.687
same,NF-kB SEAP reporter activity,[2]; [6],0.447
same,NF-kB SEAP reporter activity,[2]; [7],0.398
same,NF-kB SEAP reporter activity,[2]; [8],0.525
Cc1ccccc1C(OCCN(C)C)c1ccccc1.Cl (centres undefined) (library stock concentration (final ~1000-fold dilution): 10 mM),NF-kB SEAP reporter activity,[3]; agonist: LPS (TLR4) 0.1 ug/mL,1.29
same,NF-kB SEAP reporter activity,[3]; [6],0.935
same,NF-kB SEAP reporter activity,[3]; [7],0.934
same,NF-kB SEAP reporter activity,[3]; [8],0.932
Cc1ccccc1C(OCCN(C)C)c1ccccc1.Cl (centres undefined),NF-kB SEAP reporter activity,[1]; [9],1.38
same,NF-kB SEAP reporter activity,[1]; [10],1.13
CCN(CC)CCCCNc1ncc2cc(-c3cc(OC)cc(OC)c3)c(NC(=O)NC(C)(C)C)nc2n1 (library stock concentration (final ~1000-fold dilution): 10 mM),NF-kB SEAP reporter activity,[2]; agonist: LPS (TLR4) 0.1 ug/mL,0.324
same,NF-kB SEAP reporter activity,[2]; [6],0.891
same,NF-kB SEAP reporter activity,[2]; [7],1.72
same,NF-kB SEAP reporter activity,[2]; [8],1.56
CNc1ncc2cc(-c3cc(NC(=O)NCCC(C)(C)C)c(F)cc3C)c(C)nc2n1,NF-kB SEAP reporter activity,"[1]; library stock concentration (final ~1000-fold dilution): 2 mM, cytotoxicity flag (confluency mask): not cytotoxic, agonist: Imiquimod (TLR7) […]",0.497
same,NF-kB SEAP reporter activity,"[1]; library stock concentration (final ~1000-fold dilution): 2 mM, cytotoxicity flag (confluency mask): not cytotoxic, agonist: MPLA (TLR4) […]",0.918
COc1cc(OC)cc(-c2cc3cnc(N)nc3nc2NC(=O)NC(C)(C)C)c1,NF-kB SEAP reporter activity,[1]; [9],0.989
same,NF-kB SEAP reporter activity,[1]; [10],1.1
CNc1ncc2cc(-c3cc(NC(=O)NCCC(C)(C)C)c(F)cc3C)c(C)nc2n1 (library stock concentration (final ~1000-fold dilution): 2 mM),NF-kB SEAP reporter activity,[3]; agonist: LPS (TLR4) 0.1 ug/mL,1.42
same,NF-kB SEAP reporter activity,[3]; [6],0.533
same,NF-kB SEAP reporter activity,[3]; [7],0.218
same,NF-kB SEAP reporter activity,[3]; [8],0.28
CCN(CC)CCCCNc1ncc2cc(-c3cc(OC)cc(OC)c3)c(NC(=O)NC(C)(C)C)nc2n1,NF-kB SEAP reporter activity,[1]; [4],2.8
same,NF-kB SEAP reporter activity,[1]; [5],2.71
COc1cc(OC)cc(-c2cc3cnc(N)nc3nc2NC(=O)NC(C)(C)C)c1 (library stock concentration (final ~1000-fold dilution): 10 mM),NF-kB SEAP reporter activity,[3]; agonist: LPS (TLR4) 0.1 ug/mL,5.36
same,NF-kB SEAP reporter activity,[3]; [6],1.02
same,NF-kB SEAP reporter activity,[3]; [7],0.578
same,NF-kB SEAP reporter activity,[3]; [8],0.747
O=C(c1cccc(Br)c1)N1CCC(N2CCCC2)CC1 (library stock concentration (final ~1000-fold dilution): 10 mM),NF-kB SEAP reporter activity,[3]; agonist: LPS (TLR4) 0.1 ug/mL,1.39
same,NF-kB SEAP reporter activity,[3]; [6],0.951
same,NF-kB SEAP reporter activity,[3]; [7],1.16
same,NF-kB SEAP reporter activity,[3]; [8],0.966
O=C(NC1(c2ccccc2)CC1)c1c(CN2CCC(N3CCCCC3)CC2)c(-c2cccc(C(F)(F)F)c2)nc2cc(Br)ccc12 (library stock concentration (final ~1000-fold dilution): 10 mM),NF-kB SEAP reporter activity,[2]; agonist: LPS (TLR4) 0.1 ug/mL,2.58
same,NF-kB SEAP reporter activity,[2]; [6],0.897
same,NF-kB SEAP reporter activity,[2]; [7],0.896
same,NF-kB SEAP reporter activity,[2]; [8],1.27
O=C(NC1(c2ccccc2)CC1)c1c(CN2CCC(N3CCCCC3)CC2)c(-c2cccc(C(F)(F)F)c2)nc2cc(Br)ccc12,NF-kB SEAP reporter activity,[1]; [4],0.916
same,NF-kB SEAP reporter activity,[1]; [5],1.03
O=C(c1cccc(Br)c1)N1CCC(N2CCCC2)CC1,NF-kB SEAP reporter activity,[1]; [10],1.09
CN1C(=O)C(NC(=O)c2n[nH]c(Cc3ccccc3)n2)COc2ccccc21 (centres undefined),NF-kB SEAP reporter activity,[1]; [9],1.3
same,NF-kB SEAP reporter activity,[1]; [10],0.971
CN1C(=O)C(NC(=O)c2n[nH]c(Cc3ccccc3)n2)COc2ccccc21 (centres undefined) (library stock concentration (final ~1000-fold dilution): 10 mM),NF-kB SEAP reporter activity,[3]; agonist: LPS (TLR4) 0.1 ug/mL,1.01
same,NF-kB SEAP reporter activity,[3]; [6],1.59
same,NF-kB SEAP reporter activity,[3]; [7],1.01
same,NF-kB SEAP reporter activity,[3]; [8],1.15
CN(C/C=C/C#CC(C)(C)C)Cc1cccc2ccccc12.Cl,NF-kB SEAP reporter activity,[1]; [9],1.56
same,NF-kB SEAP reporter activity,[1]; [10],2.08
